Reference: paper PMC10726135, “HNF4α isoforms regulate the circadian balance between carbohydrate and lipid metabolism in the liver”
Over roughly 18,000 sequences, “log2 normalized intensity” has its median near 0.39; the highest 2% begin near 6.6. The list comes from a sample in which the highest values are over-represented; it also holds similar and randomly drawn sequences.

Each sequence was assayed against T1, HNF4alpha2 (COS-7 nuclear extract) (Homo sapiens, UniProt P41235 1-474) (assay: protein-binding microarray; COS-7 nuclear extract on double-stranded Agilent 4x180k PBM; binding buffer, salt, pH and temperature not given in the material; high values mean tight binding). Settings: chain copies: 2; label: 3' end of strand 1 on the slide; dsDNA, one strand shown.
T1 sequence: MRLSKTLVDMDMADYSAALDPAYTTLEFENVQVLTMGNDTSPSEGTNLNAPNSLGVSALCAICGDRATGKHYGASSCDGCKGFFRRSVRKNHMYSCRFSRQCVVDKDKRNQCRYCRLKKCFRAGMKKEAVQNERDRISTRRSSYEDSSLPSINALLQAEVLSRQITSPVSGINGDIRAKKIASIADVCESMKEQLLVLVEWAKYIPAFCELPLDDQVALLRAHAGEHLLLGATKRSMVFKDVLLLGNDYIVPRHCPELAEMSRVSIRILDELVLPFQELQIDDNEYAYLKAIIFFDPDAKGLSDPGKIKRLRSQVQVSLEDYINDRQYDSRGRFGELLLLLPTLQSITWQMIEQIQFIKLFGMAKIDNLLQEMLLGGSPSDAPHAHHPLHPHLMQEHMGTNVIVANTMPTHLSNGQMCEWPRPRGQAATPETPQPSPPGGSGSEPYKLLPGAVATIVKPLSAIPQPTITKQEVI
Method in brief: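 A custom Agilent SurePrint G3 4x180k array, spotted in quadruplicate with ~44,000 test sequences as ~60-nt oligonucleotides made double-stranded, was incubated with nuclear extracts. The extracts came from COS-7 cells transiently transfected by CaPO4 with a human HNF4α isoform expression vector. Bound HNF4α was imaged on an Agilent G2565CA scanner at 2-µm resolution, and the binding signal was taken as Agilent software's background-corrected, normalized gProcessedSignal.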

| Sequence | binding signal [log2 normalized intensity] |
| --- | --- |
| TGCTTCTTGGCCTCTTTGTTTACACTGTGAGCCTAGGGAGATTAGAGTATCGGTCGA | 1.53 |
| TTGAACACCACAAGTTTGAACTGCACAGGCGCCTAGGGAGATTAGAGTATCGGTCGA | -0.333 |
| AATTTTTTTTTCTTATCTCACTGGATGTGTGCCTAGGGAGATTAGAGTATCGGTCGA | 2.22 |
| CCGGTTTGTTCCATGCCACAGAATCGCCCCGCCTAGGGAGATTAGAGTATCGGTCGA | 2.6 |
| AGAACAAACAATGGTTTGGGACAAAGTTTGGCCTAGGGAGATTAGAGTATCGGTCGA | 0.489 |
| CTTGTCCTTGACCCTTCCTCCCATTTGCTGGCCTAGGGAGATTAGAGTATCGGTCGA | 2.29 |
| TAGGCCACCTGTGTCAACATGGACTTTGTTGCCTAGGGAGATTAGAGTATCGGTCGA | 5.86 |
| TGCCCCTTCACATATTTTGAAAGAAAGAGAGCCTAGGGAGATTAGAGTATCGGTCGA | 1.68 |
| TTAGAGAAAGGGTCAAAGGTTAAGCCATTGGCCTAGGGAGATTAGAGTATCGGTCGA | 5.92 |
| CATTCTACCCCTGTGGTTGACCTTTAGTCTGCCTAGGGAGATTAGAGTATCGGTCGA | 7.73 |
| AACTGTACTTTGGACTGGGGACCTGGTCTGGCCTAGGGAGATTAGAGTATCGGTCGA | 4.13 |
| CACTTACAAGTGTACAAAGGTCACTTCTGTGCCTAGGGAGATTAGAGTATCGGTCGA | 6.32 |
| ATTCTCTTATCTACTTTAAGATTTGACCCTGCCTAGGGAGATTAGAGTATCGGTCGA | 5 |
| GTCTGACCAACCTGTCCAAAGGTCATCTGTGCCTAGGGAGATTAGAGTATCGGTCGA | 7.04 |
| CCCTCCTCCTTTTTTTCCCCTCCCTCAGCTGCCTAGGGAGATTAGAGTATCGGTCGA | 3.64 |
| GTGGTCCTAAAATTGACCTTTGATCACTCAGCCTAGGGAGATTAGAGTATCGGTCGA | 9.68 |
| CAATAAGGACTTTGGACCGTCTTGTGGATCGCCTAGGGAGATTAGAGTATCGGTCGA | 5.92 |
| GGAATGTTGCTGTGCTGCCCTCTTGTGGCCGCCTAGGGAGATTAGAGTATCGGTCGA | 1.66 |
| CTCTGTGCTCCCAGTTCCCTCATTAGTAACGCCTAGGGAGATTAGAGTATCGGTCGA | 1.33 |

| Sequence | binding signal [log2 normalized intensity] |
| --- | --- |
| TCACTGTAACCTTTGCCCCCCAAGTTGAAGGCCTAGGGAGATTAGAGTATCGGTCGA | 6.72 |
| TACAGAATTCTCATGGAGGACTTTGGCCTTGCCTAGGGAGATTAGAGTATCGGTCGA | 7.11 |
| AGATACAGGTCAGACCCTGGAATTCCAGAAGCCTAGGGAGATTAGAGTATCGGTCGA | -0.969 |
| ATGTCTCCAGAAACCAACCTTTGATCATTCGCCTAGGGAGATTAGAGTATCGGTCGA | 4.87 |
| ATATTAACCTTTGCCCCAGCTGTCACCCAGGCCTAGGGAGATTAGAGTATCGGTCGA | 5.03 |
| TTGAACCTTGGGTCTGTAATCTCACAACTCGCCTAGGGAGATTAGAGTATCGGTCGA | 1.47 |
| AGATAGTGACGGAGGTGACCTTTGGTTGTCGCCTAGGGAGATTAGAGTATCGGTCGA | 5.52 |
| TTAATGTGCTTGTCTGACTGCTGCCAAAGGGCCTAGGGAGATTAGAGTATCGGTCGA | -0.631 |
| AGGGTCTTTGCAACTGTGTGTGGCCTGCACGCCTAGGGAGATTAGAGTATCGGTCGA | 1.38 |
| TGGAAGTCGCCGTGAGGTTATTTGCAGACTGCCTAGGGAGATTAGAGTATCGGTCGA | 0.0984 |
| CATGGGTCTCTTCCTCAGTTTGTTCTTGGGGCCTAGGGAGATTAGAGTATCGGTCGA | 1.18 |
| GCTGGTTGCCCCTTTGACCCTCGGGCCTCCGCCTAGGGAGATTAGAGTATCGGTCGA | 5.62 |
| AACACTTACACCTGGGTGCTCCCTCCCCCTGCCTAGGGAGATTAGAGTATCGGTCGA | 4.36 |
| GCATCAGGGTCCACAAGGGTTTAAATCTGAGCCTAGGGAGATTAGAGTATCGGTCGA | 1.03 |
| ATCCCGTGGACTTTGCCTGCCCATCCCGTGGCCTAGGGAGATTAGAGTATCGGTCGA | 3.13 |
| TAACCCTACAGTCCTGCCACATCCCCCACAGCCTAGGGAGATTAGAGTATCGGTCGA | 4.26 |
| TGGTACTATGACCTTTCACCTTTTAGCTTGGCCTAGGGAGATTAGAGTATCGGTCGA | 5.81 |
| GGGGGTAAAGTGGATTGCTGGCCTTTTATCGCCTAGGGAGATTAGAGTATCGGTCGA | 0.814 |
| TGCATCAGTGCTGACCTACCTGACCTGGCAGCCTAGGGAGATTAGAGTATCGGTCGA | 1.28 |

| Sequence | binding signal [log2 normalized intensity] |
| --- | --- |
| TGGACTTTGGAATTAAGGAGATTTGGCTTTGCCTAGGGAGATTAGAGTATCGGTCGA | 4.84 |
| TTGGCAGATTAGATATATCTGTACTCAAACGCCTAGGGAGATTAGAGTATCGGTCGA | 1.27 |
| TGTGGGCCTCACACCCTCTAGGGTAGATAAGCCTAGGGAGATTAGAGTATCGGTCGA | -0.451 |
| AGATGACCTTTGCCCTTGACTTTTTGTGGGGCCTAGGGAGATTAGAGTATCGGTCGA | 7.08 |
| CTTTAACGACCTTTGGACTTGAATTATCCTGCCTAGGGAGATTAGAGTATCGGTCGA | 7.84 |
| AAGCAATGGCTACCAAGGAGTGGACTGTTCGCCTAGGGAGATTAGAGTATCGGTCGA | 1.7 |
| TGGTGCTATCTTTGCTCACTGTAACCTTTGGCCTAGGGAGATTAGAGTATCGGTCGA | 3.78 |
| ATGACCTTTGACTGAGATGGGAGCAGTGCTGCCTAGGGAGATTAGAGTATCGGTCGA | 2.23 |
| AATGGTGGGATAGGAGACATGAAGGACATAGCCTAGGGAGATTAGAGTATCGGTCGA | -0.721 |
| CCATTCTTGAGGACAGGCCAAATCCAGTAAGCCTAGGGAGATTAGAGTATCGGTCGA | -0.994 |
| CCCCTCAGTTTTTCTCTTTTGACCTTTGGAGCCTAGGGAGATTAGAGTATCGGTCGA | 8.9 |
| CTGGATGACCTTTGTCCTGGCACAACTGGAGCCTAGGGAGATTAGAGTATCGGTCGA | 5.84 |
| GTGCCCTCATAAGAGACTTTGCCCTTTTTTGCCTAGGGAGATTAGAGTATCGGTCGA | 5.63 |
| CCTGCCTCTCCTCTGAGCTTCATCCTGACCGCCTAGGGAGATTAGAGTATCGGTCGA | 1.62 |
| GGACCGCAGGGGGCTCCCGGACCCTGACTCGCCTAGGGAGATTAGAGTATCGGTCGA | 0.458 |
| TCGAATGGTATGCTAGAGTACTTGGACTTTGCCTAGGGAGATTAGAGTATCGGTCGA | 6.9 |
| CAGCAGACTCAGAAAAATATGTGGACTTCAGCCTAGGGAGATTAGAGTATCGGTCGA | 2.49 |
| ACAGCAGTGGACTTTGACCTTGGCACTGAAGCCTAGGGAGATTAGAGTATCGGTCGA | 9.07 |
